In PubChem BioAssay (NCATS):
Results filed as inconclusive are left out. Entries that show only a call come without a potency. Calls of active or inactive are those of the source. Calls come from the whole dose curve; as a rule, active = well fitted curve in the direction sought with a large enough effect; inconclusive = small, poorly fitted or top-dose-only effect, or another doubt; inactive = no such curve, though single readings can be large; an effect the other way counts as inactive or inconclusive.

Assays:
[1] = qHTS assay for measurement of the activity of small molecule inhibitors on Zika virus induced Caspase-3 activity in human iPSC derived neural progenitor cells (hNPCs) (AID 1224857); note: nearly all actives have a fitted effect of over 65% in size
Procedure, shortened: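 Percent inhibition of virus-induced caspase-3/7 luminescence (Caspase-Glo), scaled between uninfected cells and Zika-infected cells. hNPCs received compound 1 hr before ZIKV at 2 FFU/cell, with 6 hours infection at 37 C.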

[2] = qHTS assay for measurement of the activity of small molecule inhibitors on Zika virus induced Caspase-3 activity in human astrocytoma cells (AID 1224859)
Procedure, shortened: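 Luminescent caspase-3/7 read-out (30 min reagent, room temperature) in human SNB-19 cells infected 6 h with ZIKV (2 FFU/cell) after 1 h compound pre-incubation; Data were normalised to uninfected and infected wells.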

[3] = P-glycoprotein substrates identified in KB-3-1 adenocarcinoma cell line, qHTS therapeutic library screen (AID 1346986); note: nearly all actives have a fitted effect of over 60% in size
Procedure, shortened: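 KB-3-1 parental and colchicine-selected P-gp-overexpressing KB-8-5-11 cells (colchicine omitted during assay), 500 cells/well, dosed in dose-response for 72 h at 37 °C; CellTiter-Glo luminescence. Cytotoxic: curve class -1.1 to -2.4, max response >50%, AC50 < 10 uM.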

[4] = P-glycoprotein substrates identified in KB-8-5-11 adenocarcinoma cell line, qHTS therapeutic library screen (AID 1346987); note: nearly all actives have a fitted effect of over 65% in size
Procedure, shortened: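 Steps: plate 500 KB-8-5-11 cells/well in DMEM + 10% FCS (colchicine removed); pin compounds in dose-response; incubate 72 h, 37 degree C, 5% CO2; add CellTiter-Glo, 5 min; read luminescence.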

[5] = NS1 protein of Zika virus - qHTS assay to identify small molecule inhibitors in human HEK 293 cells (AID 1347053); note: series mostly up to about 46 µM; nearly all actives have a fitted effect of over 55% in size
Procedure, shortened: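 HEK 293 cells pretreated with compound for 1 h, then infected with ZIKV MR766 (MOI 0.5) for 24 h at 37 C. NS1 detected by TR-FRET with two anti-NS1 antibodies; normalized to uninfected (0%) and infected (100%) wells.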

[6] = qHTS of pediatric cancer cell lines to identify multiple opportunities for drug repurposing: Primary screen for DAOY cells (AID 1347090); note: series mostly up to about 46 µM; nearly all actives have a fitted effect of over 55% in size
Procedure, shortened: (§1)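 Viability measured as metabolically active cells via CellTiter-Glo luminescence following 48 hours of compound exposure, 11-point dilutions in confirmatory testing. 500-1,000 cells/well plated 5 hours before dosing; controls were DMSO and 2.3 µM bortezomib.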

[7] = qHTS of pediatric cancer cell lines to identify multiple opportunities for drug repurposing: Primary screen for SJ-GBM2 cells (AID 1347091)
Procedure, shortened: as §1

[8] = qHTS of pediatric cancer cell lines to identify multiple opportunities for drug repurposing: Primary screen for A673 cells (AID 1347092); note: nearly all actives have a fitted effect of over 45% in size; note: potency is the fitted concentration of half-maximal effect
Procedure, shortened: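 48 h compound exposure, A673, 500-1,000 cells/well, 37 degrees C/5% CO2. MIPE: 11-point, 0.78 nM-46 µM; NPC: 8-point, 0.59 nM-46 µM (final). Readout CellTiter-Glo luminescence after 15 min RT.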

[9] = qHTS of pediatric cancer cell lines to identify multiple opportunities for drug repurposing: Primary screen for SK-N-MC cells (AID 1347093); note: potency is the fitted concentration of half-maximal effect
Procedure, shortened: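 Metabolically active cells were quantified by ATP-dependent luminescence (CellTiter-Glo, 15 min at room temperature) following 48 h treatment. Cells had been plated at 500-1,000 per well and settled for 5 h beforehand.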

[10] = qHTS of pediatric cancer cell lines to identify multiple opportunities for drug repurposing: Primary screen for BT-37 cells (AID 1347094); note: series mostly up to about 57 µM
Procedure, shortened: (§2)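 Primary screen of approved and investigational compounds on cells in growth media at 37 degrees C, 5% CO2. MIPE set at 11-point and NPC set at 8-point dilutions; viability scored by ATP-based luminescence at 48 hours.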

[11] = qHTS of pediatric cancer cell lines to identify multiple opportunities for drug repurposing: Primary screen for NB-EBc1 cells (AID 1347095)
Procedure, shortened: as §2

[12] = qHTS of pediatric cancer cell lines to identify multiple opportunities for drug repurposing: Primary screen for U-2 OS cells (AID 1347096); note: nearly all actives have a fitted effect of over 50% in size
Procedure, shortened: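 Viability after 48 h compound treatment at 37C, 500-1,000 cells/well, read as ATP luminescence with CellTiter-Glo. Primary screens used 11-point (MIPE, 0.78 nM-46 µM) or 8-point (NPC, 0.59 nM-46 µM) final concentrations; follow-up screens used 11-point dilutions.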

[13] = qHTS of pediatric cancer cell lines to identify multiple opportunities for drug repurposing: Primary screen for Saos-2 cells (AID 1347097); note: nearly all actives have a fitted effect of over 40% in size
Procedure, shortened: as §2

[14] = qHTS of pediatric cancer cell lines to identify multiple opportunities for drug repurposing: Primary screen for TC32 cells (AID 1347089); note: nearly all actives have a fitted effect of over 60% in size
Procedure, shortened: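 In the primary qHTS, MIPE compounds were tested at 11 concentrations (0.78 nM to 46 µM) and NPC compounds at 8 (0.59 nM to 46 µM) on TC32 cells for 48 h. CellTiter-Glo luminescence gave viability.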

For `CC(C(=O)O)c1ccc(/C=C2\CCCCC2=O)cc1` (centres undefined), the Potency [1] was “inactive”, the outcome [2] was “inactive” and the Potency [3] was “inactive”. The Potency [4] was “inactive”, the Potency [5] was “inactive” and the Potency [6] was “inactive”. For the same compound, the Potency [7] was “inactive”, the Potency [8] was “inactive” and the Potency [9] was “inactive”. For the same compound, the Potency [10] was “inactive”, the Potency [11] was “inactive” and the Potency [12] was “inactive”. The Potency [13] was “inactive”.
With `CC(=O)O[C@@H]1C(=O)O[C@@H]2[C@H]1OC(=O)[C@@H]2OC(C)=O` the Potency [1] was “inactive”, the outcome [2] was “inactive” and the Potency [3] was “inactive”. For the same compound, the Potency [4] was “inactive”, the Potency [5] was “inactive” and the Potency [7] was “inactive”. The Potency [8] was 13.3 µM (active), the Potency [9] was 3.76 µM (active) and the Potency [10] was “inactive”. For the same compound, the Potency [11] was “inactive”, the Potency [12] was “inactive” and the Potency [13] was “inactive”.
In the case of `CCCCCC[C@@H](CCC)C(=O)O`, the Potency [1] is reported as “inactive”, the outcome [2] is reported as “inactive” and the Potency [4] is reported as “inactive”. For the same compound, the Potency [5] was “inactive”, the Potency [14] was “inactive” and the Potency [6] was “inactive”. The Potency [7] was “inactive”, the Potency [8] was “inactive” and the Potency [9] was “inactive”. For the same compound, the Potency [10] was “inactive”, the Potency [11] was “inactive” and the Potency [12] was “inactive”.
For `CC1(C)S[C@@H]2[C@H](NC(=O)C(c3ccccc3)S(=O)(=O)O)C(=O)N2[C@H]1C(=O)O` (some centres undefined), the Potency [1] was “inactive”, the outcome [2] was “inactive” and the Potency [4] was “inactive”. For the same compound, the Potency [5] was “inactive”, the Potency [14] was “inactive” and the Potency [6] was “inactive”. The Potency [7] was “inactive”, the Potency [8] was “inactive” and the Potency [9] was “inactive”. The Potency [10] was “inactive”, the Potency [11] was “inactive” and the Potency [12] was “inactive”. The Potency [13] was “inactive”.
In the case of `CN(C)C(=O)CNC(=O)Cc1ccccc1`, the Potency [1] is reported as “inactive”, the outcome [2] is reported as “inactive” and the Potency [3] is reported as “inactive”. For the same compound, the Potency [4] was “inactive”, the Potency [6] was “inactive” and the Potency [7] was “inactive”. The Potency [8] was “inactive”, the Potency [9] was “inactive” and the Potency [10] was “inactive”. The Potency [11] was “inactive”, the Potency [12] was “inactive” and the Potency [13] was “inactive”.
With `CCN1C(=O)c2ccccc2C1Nc1ccc(OCCN2CCCCC2)cc1` (centres undefined) the Potency [1] was “inactive”, the outcome [2] was “inactive” and the Potency [3] was “inactive”. For the same compound, the Potency [14] was “inactive”, the Potency [6] was “inactive” and the Potency [7] was “inactive”. The Potency [8] was “inactive”, the Potency [9] was “inactive” and the Potency [10] was “inactive”. For the same compound, the Potency [11] was “inactive”, the Potency [12] was “inactive” and the Potency [13] was “inactive”.
With `CC(=O)OCC(=O)Nc1cc(C#N)cc(NC(=O)COC(C)=O)c1Cl` the Potency [1] was “inactive”, the outcome [2] was “inactive” and the Potency [3] was “inactive”. For the same compound, the Potency [4] was “inactive”, the Potency [5] was “inactive” and the Potency [14] was “inactive”. For the same compound, the Potency [6] was “inactive”, the Potency [7] was “inactive” and the Potency [8] was “inactive”. The Potency [9] was “inactive”, the Potency [10] was “inactive” and the Potency [11] was “inactive”.
In the case of `O=C(CCCCCCCCC#CI)Oc1ccccc1`, the Potency [1] is reported as “inactive”, the outcome [2] is reported as “inactive” and the Potency [3] is reported as “inactive”. The Potency [4] was “inactive”, the Potency [5] was “inactive” and the Potency [14] was “inactive”. For the same compound, the Potency [6] was “inactive”, the Potency [7] was “inactive” and the Potency [8] was “inactive”. For the same compound, the Potency [9] was “inactive”, the Potency [10] was “inactive” and the Potency [11] was “inactive”. The Potency [13] was “inactive”.
